# Laboratory results published in the supplement of paper PMC10646978.
# ± gives the standard deviation.
# What was measured:
# Settings in all cases: modulator concentration 10 µM
# [1] = test system: RAW-Dual (murine macrophage reporter line); assay: NF-kB reporter (SEAP) activity fold change vs agonist alone; higher = enhanced NF-kB activity
# In short: (§1)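 RAW-Dual murine macrophage reporter cells were seeded at 50 000 per well in 384-well plates and pre-incubated 1 hour at 37 °C with compound pin-transferred to 10 μM final. After 1 hour, a PRR agonist was added and cells incubated overnight. Supernatant NF-κB (SEAP, QUANTI-Blue, 620 nm absorbance) and IRF (Lucia luciferase, QUANTI-Luc, luminescence) signals were divided by the mean agonist-only control on the same plate to give fold change. Two replicate plates were averaged, with errors by propagation.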
# [2] = test system: RAW-Dual (murine macrophage reporter line); assay: IRF reporter (Lucia luciferase) activity fold change vs agonist alone; higher = enhanced IRF activity
# In short: as §1
# [3] = test system: RAW-Dual (murine macrophage reporter line); assay: viability score (confluency relative to resting cells, overnight) (fraction); higher = more viable, active = viable (0.7 or more)
# In short: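 RAW-Dual macrophages in 384-well plates were incubated overnight with compound, final concentration 10 μM. Confluency images from IncuCyte were processed in IncuCyte software into two masks covering all imaged wells. The viability score is each well's confluency relative to resting cells, and a compound met the cutoff when both masks exceeded 70% of resting cells.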
# [4] = agonist: CpG ODN 1826 0.5 ug/mL
Compound,"NF-kB reporter [1, 4]",NF-kB reporter ([1]; agonist: LPS 0.1 ug/mL),NF-kB reporter ([1]; agonist: MPLA […]),IRF reporter ([2]; agonist: 3'3'-cGAMP 10 ug/mL),IRF reporter ([2]; agonist: LPS 0.1 ug/mL),IRF reporter ([2]; agonist: MPLA […]),viability score [3]
CCOc1ccc(C=NNc2nc(C)cs2)c(O)c1,0.949 ± 0.087,0.965 ± 0.13,1.03 ± 0.073,0.624 ± 0.024,0.988 ± 0.069,0.981 ± 0.15,0.999 (active)
OC(Cn1cncn1)(Cn1cncn1)c1ccc(F)cc1F,0.875 ± 0.072,0.967 ± 0.066,1.05 ± 0.091,1.02 ± 0.052,1.46 ± 0.096,1.62 ± 0.18,0.988 (active)
CCOC(=O)C(CCc1ccccc1)NC(C)C(=O)N1C(C(=O)O)CC2CCCC21 (stereo unspecified),1.01 ± 0.28,0.998 ± 0.068,1.07 ± 0.072,0.878 ± 0.055,1.28 ± 0.21,1.34 ± 0.23,0.989 (active)
O=C(Nc1cc(C(F)(F)F)cc(C(F)(F)F)c1)c1ccco1,0.816 ± 0.11,1.07 ± 0.061,1.02 ± 0.072,0.715 ± 0.019,1.07 ± 0.23,0.89 ± 0.15,1.01 (active)
CCN(CC)c1nc(-c2ccccc2Cl)c2cc(Br)ccc2n1,0.999 ± 0.081,0.975 ± 0.1,1.02 ± 0.042,0.786 ± 0.058,1.05 ± 0.14,1.14 ± 0.25,1 (active)
O=C(NCCn1nc(-c2ccccn2)c2c1CCCC2)c1c(F)cccc1Cl,1.12 ± 0.062,1.19 ± 0.12,0.921 ± 0.043,0.975 ± 0.049,1.1 ± 0.068,1.2 ± 0.26,1 (active)
CN(C(=O)COc1coc(CN2CCN(c3ccccc3)CC2)cc1=O)c1ccccc1,0.931 ± 0.052,0.933 ± 0.06,0.977 ± 0.057,0.97 ± 0.034,1.18 ± 0.12,0.986 ± 0.088,1 (active)
CC(C)NC[C@H](O)COc1ccc(CCOCC2CC2)cc1.Cl,1.15 ± 0.1,1.07 ± 0.16,1.11 ± 0.037,0.871 ± 0.11,0.987 ± 0.09,0.868 ± 0.12,1 (active)
CC(C)N1CCN(c2ccc(OC[C@H]3CO[C@](Cn4cncn4)(c4ccc(Cl)cc4Cl)O3)cc2)CC1,1.04 ± 0.078,1.15 ± 0.077,1.08 ± 0.027,0.832 ± 0.048,1.05 ± 0.042,1.02 ± 0.11,0.997 (active)
O=C1Cc2cc(NC(=O)c3ccc(OC(F)(F)F)cc3)ccc2N1,1.19 ± 0.083,0.929 ± 0.076,0.998 ± 0.068,0.643 ± 0.034,0.959 ± 0.059,0.99 ± 0.13,1 (active)
CC1(C)OC(=O)C=CC2(C)C1CC(O)C1(C)C2CCC2(C)C(c3ccoc3)OC(=O)C3OC321 (stereo unspecified),1.29 ± 0.35,1.1 ± 0.11,1.06 ± 0.14,0.944 ± 0.032,1.22 ± 0.15,1.24 ± 0.17,0.99 (active)
Cc1ccc(C(CNC(=O)Cc2cccc3ccccc23)N(C)C)cc1 (stereo unspecified),0.647 ± 0.033,1.13 ± 0.094,1.06 ± 0.048,0.899 ± 0.045,1.03 ± 0.12,1.23 ± 0.27,0.738 (active)
CN1CCN(CCC=C2c3ccccc3Sc3ccc(S(=O)(=O)N(C)C)cc32)CC1,0.935 ± 0.071,1.04 ± 0.12,1.01 ± 0.051,0.856 ± 0.057,0.978 ± 0.078,0.872 ± 0.076,0.991 (active)
